For 89 compounds, inhibition results are on record in PubChem BioAssay AID624125 (The Scripps Research Institute Molecular Screening Center, 2012).

Screen size: about 360,000 compounds; about 2,600 (0.72%) were called active. Only a selection was taken, and actives are over-represented in it overall. Values without a mark were called inactive.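 How the source made its calls: active means inhibition above its plate's cutoff, the mean inhibition of sample wells plus 3 SD (cut at about 27% in these data); inactive means the rest.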

Chain of Muscarinic acetylcholine receptor M4 (Homo sapiens) (P08173 whole entry, looked up): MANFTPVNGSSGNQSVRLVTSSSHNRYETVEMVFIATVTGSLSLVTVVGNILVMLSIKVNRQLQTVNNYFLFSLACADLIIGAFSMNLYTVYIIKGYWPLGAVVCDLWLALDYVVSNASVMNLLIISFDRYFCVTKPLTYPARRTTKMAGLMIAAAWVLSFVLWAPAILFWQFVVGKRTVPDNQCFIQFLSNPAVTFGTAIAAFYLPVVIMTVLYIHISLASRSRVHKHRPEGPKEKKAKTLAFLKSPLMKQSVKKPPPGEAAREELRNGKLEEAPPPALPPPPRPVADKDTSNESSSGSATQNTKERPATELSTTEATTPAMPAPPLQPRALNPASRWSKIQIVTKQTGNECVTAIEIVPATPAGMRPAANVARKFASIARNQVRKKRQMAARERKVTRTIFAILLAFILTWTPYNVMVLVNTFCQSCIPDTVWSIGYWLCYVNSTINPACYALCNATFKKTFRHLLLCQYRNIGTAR

The test addresses Muscarinic acetylcholine receptor M4 (Homo sapiens) (UniProt P08173). Description: CHRM4 blockers of acetylcholine calcium response – CHO cells, Fluo-8 calcium fluorescence, primary screen (AID 624125).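 Further: 0% = acetylcholine EC80 with DMSO and 100% = DMSO without agonist.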 The conditions noted are these: CHO-hM4 cells, ACh EC80, Fluo-8 calcium fluorescence; at 3 µM; active compounds read high.
Turning to `CN1CCN(S(=O)(=O)c2cccc(C(=O)N3CCc4ccccc43)c2)CC1`, the inhibition (usually the relative decrease from the control value, in per cent) is 3.72%.
Take `COc1cccc(CNc2nc(NCc3cccs3)nc3ccsc23)c1`: the inhibition was 48.6% (active).
On to `CN(CCc1ccccc1)c1ccc([N+](=O)[O-])cn1`, for which the inhibition was 10.7%.
Turning to `COC(=O)c1cc(NC(=O)CN2CCN(C(C)=O)CC2)cc(C(=O)OC)c1`, the inhibition was 1.81%.
`COc1ccccc1CSc1ncc(-c2ccc([N+](=O)[O-])cc2)[nH]1`: the inhibition was -1.68%.
Regarding `C=C(C)CNC(=S)Nc1ccc(S(=O)(=O)Nc2cnc3ccccc3n2)cc1`, the inhibition was 2.87%.
For the compound `COc1cccc(CNn2cn[nH]c2=S)c1OCc1ccccc1`, the inhibition was -1.76%.
In the case of `CCNS(=O)(=O)c1ccc(NC(=O)c2cncc(Br)c2)cc1` it was -2.17%.
Consider `CCCCNC(=O)N1CCN(S(C)(=O)=O)CC1`, for which the inhibition is 10.9%.
As to `Cc1cc(=O)n2nc(N3CCCC3C(=O)NCCCN3CC(C)CC(C)C3)sc2n1` (centres undefined), the inhibition was -11.3%.
In the case of `COc1ccc(CN2CCCC(C(=O)c3ccc(Cl)cc3)C2)cc1Cn1cncn1` (centres undefined) it was 38.6% (active).
For the compound `COc1ccccc1C(CNC(=O)c1ccc(C)c(S(=O)(=O)N2CCCCC2)c1)N(C)C` (centres undefined), the inhibition is 51.6% (active).
For `Cc1cc([N+](=O)[O-])c(=O)[nH]c1C`, the inhibition is 3.71%.
For `COc1ccc2[nH]c3c(C)c4cc[n+](C)cc4c(C)c3c2c1`, the inhibition is 1.89%.
`CCOC(=O)[C@H]1[C@H]2COc3ccc(C)cc3[C@@H]2N2C(=O)CN(Cc3ccc(F)cc3)C(=O)[C@@]12C`: the inhibition was 56.2% (active).
Next, `COC(=O)c1ccc(CN2CCC(CO)(Cc3ccc(OC)cc3)CC2)cc1`: 31.7% (active); `CC(CN1CCCCC1)c1ccccc1` (centres undefined): 5.04%; `CCCOc1ccccc1C(=O)NCCCC(=O)O`: -1.85%.
Consider `Cc1cccc(C)c1Nc1nnc(SCC(=O)NCCCN2CCCC2=O)s1`, for which the inhibition was -0.57%.
As for `CC(C)C(NS(=O)(=O)c1cccs1)C(=O)Nc1nc(C(C)(C)C)cs1` (centres undefined), the inhibition is -1.31%.
Consider `COc1cc2c3c(c1)/C(=C1/SC(=S)NC1=O)C(=O)N3C(C)(C)C=C2C`, for which the inhibition was 9.66%.
For `COC(=O)C1=C(N)Oc2cc(C)[nH]c(=O)c2C1c1ccc(Cl)cc1` (centres undefined), the inhibition was 0.29%.
In the case of `O=C(CN1CCOc2ccccc21)N1CCC(Cc2ccccc2)CC1`, the inhibition was -1.37%.
On to `C#CC(CCN1CCCCC1)(OC)c1ccccc1` (centres undefined), for which the inhibition is 44.6% (active).
In the case of `O=C1C2(c3ccccc3)CN(CCCO)CC1(c1ccccc1)CN(CCCO)C2` it was 4.09%; in that of `COc1ccc(NS(=O)(=O)c2ccc(N3CCOCC3)c(NC(=O)c3ccccc3Br)c2)cc1`, -9.67%.
Next, `CC(C)c1ccc(OCC(O)CN2CCN(c3ccccn3)CC2)cc1` (centres undefined): -9.52%; `COc1ccc(CC2(CO)CCN(Cc3cnn(C)c3)CC2)cc1`: -5.66%; `CCCn1nc(C(=O)N2CCCc3ccccc32)c2ccccc2c1=O`: 3.11%.
In the case of `CCCCCCC(O)(CCN1CCCCC1)c1ccccc1` (centres undefined) it was 88.2% (active); in that of `COc1cccc(CC(=NO)c2cccc(OC)c2)c1`, -5.79%; in that of `CN(C(=O)CSc1nnc(-c2ccc3c(c2)OCO3)o1)C1CCS(=O)(=O)C1` (centres undefined), 0.5%.
With `Cc1sc2ncnc(N3CCC(C(=O)Nc4nc5ccc(Cl)cc5s4)CC3)c2c1C`, the inhibition was -9.33%.
Take `CC(C(=O)Nc1ccc(S(=O)(=O)N2CCCC2)cc1)N(C)Cc1ccc(F)cc1` (centres undefined): the inhibition was -3.14%.
Take `CCOC(=O)C1C(C)C(C(C)(C)C)N(S(=O)(=O)c2ccc(C)cc2)C1c1ccccc1` (centres undefined): the inhibition was 37.7% (active).
As to `c1ccc2c(C[n+]3csc4ccccc43)cccc2c1`, the inhibition is 30.1% (active).
In the case of `Cc1ccc(S(=O)(=O)N2CCOCC2)cc1C(=O)NC(=S)N(Cc1ccccc1)C(C)C`, the inhibition was 0.9%.
Turning to `CC12CN(Cc3ccccc3)CC(C)(CN(Cc3ccccc3)C1)C2=NO`, the inhibition was 31.4% (active).
As to `COc1ccccc1S(=O)(=O)NCc1ccc(C(=O)N(C)Cc2ccc(F)cc2)cc1`, the inhibition was 0.25%.
Next, `O=C(CSCc1c(F)cccc1Cl)NCC1CCCO1` (centres undefined): -3.01%.
On to `CCOc1cc(CNCc2ccccn2)ccc1OCC(=O)NC(C)(C)C`, for which the inhibition is 1%.
In the case of `CCOc1cc(-c2noc(CCCC(=O)NC3CCCCC3)n2)ccc1OC` it was -15.3%; in that of `CCCCc1nc2ccc(F)cc2cc1C`, -4.37%; in that of `COc1ccccc1C(=O)NCCn1cc(SCC(=O)NCc2ccco2)c2ccccc21`, 6.25%.
In the case of `CN(CC(=O)Nc1ccc(F)cc1)CC(=O)Nc1ccc(Cl)c(S(=O)(=O)N2CCOCC2)c1` it was -7.68%.
With `CN(CCN1CCOCC1)Cc1nc(-c2ccc3c(c2)OCO3)no1`, the inhibition was 8.12%.
Regarding `COc1cccc(C(=O)NNS(=O)(=O)c2ccc(F)cc2)c1`, the inhibition is 9.85%.
With `Cc1nc2c(OCc3cccc(Cl)c3)cccn2c1N(C)CC1CC1`, the inhibition was 8.19%.
As for `O=C(CN1CCCCCC1)Nc1ccc(Cl)cc1F`, the inhibition was -14.1%.
In the case of `Cc1cccc(NC(=O)c2nc[nH]c2C(=O)NCC(=O)OCc2ccccc2)c1` it was 29.3% (active); in that of `Cc1cc(O)ccc1NC1=CC(=O)CC(C)(C)C1`, 2.61%.
As for `CC1CCCCC1NC(=O)CN1CCC(O)(c2ccc3c(c2)OCO3)CC1` (centres undefined), the inhibition was -5.57%.
For the compound `CC(C)(O)C#Cc1ncc(C(F)(F)F)cc1Cl`, the inhibition is 3.84%.
In the case of `CSc1ccccc1NC(=O)c1ccc2c(c1)CCN2S(C)(=O)=O` it was -5.17%.
Next, `O=C(CN1CCCCCC1)N1c2ccccc2Sc2ccc(C(F)(F)F)cc21`: 98% (active).
In the case of `Cc1ccc(NC(=O)CN2CCc3ccccc3C2)cc1C` it was 1.35%; in that of `O=C1C(=O)N(CCCO)C(c2ccccc2)/C1=C(\O)c1ccc(Br)cc1` (centres undefined), 3.51%.
On to `CC(OC(=O)c1ccc(NS(=O)(=O)c2ccc3[nH]c(=O)[nH]c3c2)cc1)C(=O)Nc1cccc(Cl)c1Cl` (centres undefined), for which the inhibition was 5.91%.
As for `CCOC(=O)c1cnc(Nc2nc3ccccc3o2)nc1CSC(=S)N1CCCCC1`, the inhibition was -1.75%.
Regarding `CN(CCC#N)c1ncnc2scc(-c3ccccc3)c12`, the inhibition is -1.83%.
As for `C/C(=N\N1CCN(Cc2ccc(C)cc2)CC1)c1ccco1`, the inhibition was 1.69%.
As for `CCN(CC(=O)Nc1ccc(OC)cc1)C(=O)c1ccc(=O)n(Cc2ccccc2)n1`, the inhibition is 6.9%.
As for `CCCCNC(=O)CSc1nc2ccc(NC(=O)CSc3nnc(N)s3)cc2s1`, the inhibition was 4.39%.
Turning to `CN=C1C=C/C(=N/N=c2\ccn(O)cc2C)C=C1C`, the inhibition was 11.9%.
With `CC(=O)OC(COc1ccc(F)cc1)Cn1cnc2ccccc21` (centres undefined), the inhibition is 11.2%.
Turning to `CCCN1C(=O)C(NC(C)=O)c2cc(OC)ccc21` (centres undefined), the inhibition is 13.9%.
In the case of `CCC(=O)OCc1c(C(F)(F)F)nn(C)c1Oc1cccc(C(F)(F)F)c1` it was 9.7%; in that of `O=C(C1CCCO1)N1CCN(C(=S)Nc2cccc(Cl)c2)CC1` (centres undefined), 0.97%; in that of `OC(c1ccccc1)(c1ccccc1)C1CCN(CCCOc2ccccc2)CC1`, 91.6% (active).
As for `CCCCN(C)c1ccc([N+](=O)[O-])cc1`, the inhibition is 12.1%.
As to `O=C(c1ccccc1F)N1CCN(S(=O)(=O)c2ccc(Br)cc2)CC1`, the inhibition is 3.23%.
Take `O=C1CCCc2nn(-c3ccccc3)nc21`: the inhibition is 2.29%.
Consider `CN(CC1CCCN(CCc2cccc(C(F)(F)F)c2)C1)C(=O)c1ccc2nc[nH]c2c1` (centres undefined), for which the inhibition was 41% (active).
`COc1ccc(CN2CCCC(C(=O)N3CCCCC3)C2)cc1` (centres undefined): the inhibition is 1.76%.
Next, `CCCCC[C@@H]1C=C(C(=O)OCC)[C@H](c2ccccc2)N1S(=O)(=O)c1ccc(C)cc1`: -11.2%; `O=C(O)C(c1ccccc1)C1(O)CCCCC1` (centres undefined): -13.2%; `CS(=O)(=O)N(Cc1ccc(Cl)cc1)c1ccc(C(=O)NCCSCc2ccco2)cc1`: 13.9%.
As to `Fc1ccccc1CNC(=S)Nc1ccc(Cl)cc1`, the inhibition is 4.18%.
As to `N/C(=N\OC(=O)Nc1ccc(Cl)c(Cl)c1)c1ncc(C(F)(F)F)cc1Cl`, the inhibition is 27% (active).
Next, `Cc1nn(-c2ccccc2)c2c1c(C)c(CCC(=O)NCC1CCCO1)c(=O)n2C` (centres undefined): -9.84%.
Regarding `Fc1cccc(Cc2c(-c3ccc(Cl)cc3)nc3ccc(Cl)cn23)c1`, the inhibition was -24.1%.
`COC(=O)c1ccc2nc(-c3ccccc3)c(Cc3ccc(OC)cc3C)n2c1`: the inhibition is 11.4%.
Consider `COc1cc(NC(=S)NNC(=O)CC(C)C)c(OC)cc1Cl`, for which the inhibition is -7.19%.
Next, `Cc1ccc2c(c1)N(CC(=O)N(Cc1ccccn1)Cc1ccco1)C(=O)C(C(C)C)O2` (centres undefined): -6.51%; `COc1cccc(CNc2nc(NCc3ccccc3OC)nc3ccsc23)c1`: 13.8%.
For `COC(=O)c1sccc1NC(=O)CC1C(=O)NCCN1C(=O)Nc1ccc(F)cc1F` (centres undefined), the inhibition was -7.71%.
As for `COc1ccccc1CNC(=O)c1ccc(Cl)c(S(=O)(=O)N2CCCC2)c1`, the inhibition was -5.41%.
For the compound `Cc1ccc(S(=O)(=O)/N=C2\C=C(NS(=O)(=O)c3ccc(C)cc3)C(=O)c3ccccc32)cc1`, the inhibition was 4.16%.
Turning to `CC1(C)CC(N2CCN(C(c3ccccc3)c3ccccc3)CC2)=CC(=[N+]2CCCCC2)C1`, the inhibition is 56.8% (active).
